Assay outcomes (PubChem)
NLRP3 yeast inh: inhibitors of NALP3 inflammasome in yeast | 330,000 tested, 0.39% active | inhibition, % at 10 µM | AID 2825 | Yeast reconstituted NLRP3/ASC/caspase-1, beta-gal luminescence, 24 h;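 active means inhibition of 50% or more; inactive means inhibition below 50%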;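 further: plate controls were induced DMSO wells for no effect and uninduced yeast grown without galactose for full effect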
tim10-1 inh: growth inhibitors of tim10-1 mutant yeast | S. cerevisiae tim10-1 ts strain growth, BacTiter-Glo, 24 h | inhibition, % at 20 µM | 330,000 tested, 2.2% active;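 active means inhibition of at least 40%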;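 further: mutant grown at 25 °C; 0% = DMSO wells with yeast and 100% = wells holding no yeast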
tim23-1 inh: inhibits growth of tim23-1 mutant yeast; inhibition, % at 20 µM; S. cerevisiae tim23-1 growth, BacTiter-Glo luminescence, 24 h; 330,000 tested, 1.3% active; AID 463212;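 active means growth inhibition of the mutant yeast at or above 50%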;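 further: temperature-sensitive mutant grown at 25 °C; plate controls were DMSO-treated mutant yeast for no effect and medium wells lacking yeast for full effect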
PfHsp90 yeast 2: inhibits growth of yeast expressing Plasmodium falciparum Hsp90 | S. cerevisiae expressing PfHsp90, BacTiter-Glo ATP, 48 h; yeast lacking PDR1 and PDR3 efflux regulators | inhibition, % at 9.4 µM | 310,000 tested, 0.32% active | AID 504621;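 active means every replicate shows inhibition above about 80%, whatever the replicate mean, limit read from the data; inconclusive means mean inhibition reaches the set limit but some replicate falls short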;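 further: 0% = DMSO neutral controls and 100% = 20 µM radicicol positive controls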
TIM10 inh: growth inhibitors of TIM10 yeast strain | S. cerevisiae TIM10 strain growth, BacTiter-Glo luminescence, 24 h | inhibition, % at 10 µM | 330,000 tested, 1.4% active | AID 463195;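 active means inhibition of 40% or more at the single tested concentration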;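 further: wild-type TIM10 isogenic control strain grown at permissive 25 °C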
NALP1 yeast inh: blocks the NALP1 inflammasome reconstituted in yeast; S. cerevisiae NALP1/ASC/caspase-1 growth, X-gal OD620, 72 h; inhibition, % at 10 µM; 280,000 tested, 0.61% active; in the data active means inhibition mostly above about 24%, no sharp cut-off; inactive means mostly below about 32%
tim10-1 confirm: confirmation of tim10-1 mutant yeast growth inhibitors | shares compounds with tim10-1 inh | S. cerevisiae tim10-1 ts strain growth, BacTiter-Glo, 24 h | inhibition, % at 20 µM | 7,400 tested, 56% active;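 active means inhibition of yeast growth at or above a set limit in either of two repeat tests at 20 µM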;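 further: tim10-1 mutant grown at permissive 25 °C to find synthetic lethal compounds; 0% = DMSO yeast wells and 100% = medium wells without yeast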
tim10 confirm: TIM10 yeast growth inhibition, confirmed; 4,600 tested, 63% active; S. cerevisiae tim10 strain growth, BacTiter-Glo luminescence, 24 h; shares compounds with TIM10 inh; inhibition, % at 10 µM;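 active means inhibition of yeast growth at or above a set limit in either of two replicates at 10 µM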;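 further: this counterscreen used the strain with wild-type TIM10; 0% = yeast with DMSO and 100% = medium wells lacking yeast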
tim23-1 confirm: confirmation of tim23-1 mutant yeast growth inhibitors | AID 463218 | 4,400 tested, 83% active | S. cerevisiae tim23-1 growth, BacTiter-Glo luminescence, 24 h | inhibition, % at 20 µM | shares compounds with tim23-1 inh;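 active means inhibition above about 39% in either of two replicate wells at 20 µM, limit read from the data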;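 further: temperature-sensitive tim23-1 mutant grown at 25 °C; 0% = DMSO wells with yeast and 100% = medium wells without yeast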
An asterisk follows results filed as active; ? = inconclusive; . = no result given. Only some compounds are listed: those with a hit (about 4.1% of all), similar ones and a draw of the others.

SMILES | NLRP3 yeast inh | tim10-1 inh | tim23-1 inh | PfHsp90 yeast 2 | TIM10 inh | NALP1 yeast inh | tim10-1 confirm | tim10 confirm | tim23-1 confirm
O=C(Nc1ccc2c(c1)OCCO2)NC12CC3CC(CC(C3)C1)C2 | 1 | 51* | 59* | -10 | 47* | 14 | 43* | 31 | 43*
Cn1c(N2CCOCC2)nc2c1c(=O)n(Cc1ccc(Cl)cc1)c(=O)n2C | 28 | -41 | 22 | 13 | -26 | . | . | . | .
COc1ccc(C(=O)O/N=C(\N)c2cccc(C)c2)cc1OC | 13 | 51* | 53* | 4 | 46* | 16 | 52* | 54* | 71*
Cc1cc(C)nc(S/C=C/C(=O)c2ccc(F)cc2)n1 | 43 | 41* | 56* | . | 48* | 13 | 28 | 39* | 46*
O=C(N/N=C/c1ccc(F)cc1)c1cc(-c2ccccn2)nc2ccccc12 | -5 | -9 | -5 | -4 | -16 | . | . | . | .
CCn1c(=O)c(C(=O)NCc2ccccn2)c(O)c2ccccc21 | 14 | 45* | 60* | -13 | 38 | 7 | 16 | . | 58*
CCOC(=O)C1=C(Cc2ccc(C)cc2)C(=O)c2ccccc2C1=O | -14 | 62* | 61* | . | 57* | -16 | 68* | 67* | 60*
Cc1cccc(C)c1NC(=O)c1cccc2c1C(=O)N(C1CCCCC1)C2 | 16 | 56* | 55* | 0 | 18 | 19 | 11 | . | 38
O=C(Nc1ccc(Br)c(C(F)(F)F)c1)c1ccc(C(F)(F)F)cc1 | 1 | 45* | 81* | . | 72* | . | 48* | 81* | 5
COc1cccc(NC(=O)c2ccccc2F)c1 | 19 | -19 | 24 | 16 | 2 | . | . | . | .
CCOc1ccccc1NC(=O)c1nc(S(=O)(=O)Cc2ccccc2)ncc1Cl | 45 | 59* | 78* | -58 | 32 | 19 | 41* | . | 74*
COc1ccccc1C/C(N)=N/OC(=O)c1cccc([N+](=O)[O-])c1C | 17 | 46* | 78* | -4 | 83* | 48 | 33* | -32 | 74*
O=S(=O)(c1cccc2nonc12)N1CCCCC1 | -12 | -3 | -5 | -9 | 1 | -5 | . | . | .
Cc1ccc(C(NC(=O)c2cccc(S(=O)(=O)N3CCN(C)CC3)c2)c2ccccc2)cc1 (centres undefined) | 15 | -1 | 3 | -14 | 9 | . | . | . | .
Cc1oc(-c2ccccc2)nc1CS(=O)CC(=O)NC1CCCC1 (centres undefined) | -9 | 2 | 5 | 3 | 2 | -10 | . | . | .
O=C(CN1CCN(C(C(=O)Nc2ccc(Cl)cc2C(F)(F)F)c2ccccc2)CC1)NC1CC1 (centres undefined) | 9 | 17 | 25 | 10 | 11 | . | . | . | .
O=C(Nc1ccc(F)cc1)c1ccc(S(=O)(=O)N2CCCC2)cc1 | 7 | 19 | 21 | -11 | -17 | 0 | . | . | .
O=C(CN(Cc1ccco1)C(=O)CNS(=O)(=O)c1ccc(F)cc1)NCc1ccco1 | 2 | -12 | 4 | 5 | 14 | 2 | . | . | .
CN(C(=O)c1cccc(NC(=O)Cc2ccc(NC(=O)C3CCCN(C(=O)C4CC4)C3)cc2)c1)C1CCCC1 (centres undefined) | . | . | . | 15 | . | . | . | . | .
S=C1NCCc2ccc(Cl)cc2C1c1ccccc1Cl (centres undefined) | -37 | 44* | 59* | -10 | 47* | 1 | 21 | 4 | 37
COc1ccc(-c2nnc(N3CCCCC3)c3ccccc23)cc1 | 6 | 51* | 60* | -8 | 29 | 1 | 47* | . | 55*
CC(=O)c1c(O)cc(=O)oc1-c1ccc(C)cc1 | 17 | 15 | 1 | -8 | 11 | . | . | . | .
Oc1c(Br)cc(CNC2CCCCC2)cc1Br | . | . | . | -18 | . | . | . | . | .
CC(C)[C@H](NC(=O)[C@H]1N2C(=O)c3ccccc3C2SC1(C)C)C(=O)NCc1ccco1 (some centres undefined) | 8 | 15 | 15 | -9 | 5 | 5 | . | . | .
CC(C)C(NC(=O)C(C)N1C(=O)c2ccccc2C1=O)c1ccccc1 (centres undefined) | 14 | 4 | 34 | 11 | 15 | 13 | . | . | .
SMILES | NLRP3 yeast inh | tim10-1 inh | tim23-1 inh | PfHsp90 yeast 2 | TIM10 inh | NALP1 yeast inh | tim10-1 confirm | tim10 confirm | tim23-1 confirm
Nc1ccc2nc(-c3ccccc3)[nH]c2c1 | 18 | -10 | 2 | 10 | 9 | 2 | . | . | .
Cc1ccc(NC(=O)c2sc3ncn(CC(=O)N4CCOCC4)c(=O)c3c2C)c(Br)c1 | 2 | -1 | -17 | -9 | 2 | 18 | . | . | .
O=C(N/N=C/c1ccccc1[N+](=O)[O-])c1ccncc1 | 5 | 17 | 5 | -4 | -11 | 5 | . | . | .
COc1ccc(CCNC(=O)c2c(O)c3cccc4c3n(c2=O)CC4)cc1OC | 17 | 43* | 53* | 11 | 57* | 18 | -36 | 30* | 45*
CC(=O)N[C@@H](Cc1c[nH]c2ccccc12)C(=O)NCc1ccccc1 | 11 | -2 | 17 | -1 | 9 | 16 | . | . | .
CCOC(=O)C(=Cc1ccc(F)cc1)C(=O)OCC | 46 | 53* | 55* | . | 43* | -10 | 46* | 48* | 60*
CCOC(=O)C1=C(O)c2ccccc2C(=O)/C1=C\c1ccc(CC)cc1 | . | . | . | -3 | . | 41 | . | . | .
C(=C\c1nc(N2CCCCCC2)c2ccccc2n1)/c1ccccc1 | 27 | 46* | 50* | -23 | 44* | 57* | 31* | 19 | 38
Nc1ccc(C(=O)NC23CC4CC(CC(C4)C2)C3)cc1 | 17 | 7 | 24 | 23 | 14 | 3 | . | . | .
COc1cccc(/C=N/NC(=O)C[n+]2ccccc2)c1O | 9 | 15 | 4 | -28 | 21 | 36 | . | . | .
O=C(Nc1ccc(Br)c(C(F)(F)F)c1)c1ccccc1 | -1 | 58* | 73* | -14 | 68* | 42 | 50* | 3 | 78*
Cc1ccc2cc(/C=C/C(=O)c3ccco3)c(Cl)nc2c1 | 31 | 54* | 80* | . | 61* | . | 54* | 61* | 65*
O=C(NC(=S)Nc1ccc(N2CCCCC2)cc1)c1cccs1 | 31 | 44* | 51* | -11 | 55* | 33 | 14 | 27 | 50*
Cc1ccc(-c2nnc(N3CCN(C(=O)c4ccco4)CC3)c3ccccc23)cc1 | 25 | 61* | 70* | 13 | 53* | -4 | 50* | -12 | 63*
O=C(O)COCC(=O)N1CCCN(c2nccc(C(F)(F)F)n2)CC1 | 14 | 1 | 2 | 20 | -5 | -10 | . | . | .
Cc1oc(-c2ccccc2F)nc1CS(=O)(=O)CC(=O)NCc1ccccc1Cl | 2 | 21 | 6 | -31 | 12 | 8 | . | . | .
CN1CCN(C(c2ccc(Cl)cc2)c2cc(Cl)c3cccnc3c2O)CC1 (centres undefined) | 40 | 40* | 59* | 106* | 3 | 14 | 24 | . | 71*
